# Measurements taken from the supplement of paper PMC12350171.
# Structures can show the parent of a compound that is named as a salt. Unmarked numbers belong to inactive results.
# What was measured:
# Details in all cases: 20 µM
# [1] = tested on: Salmonella enterica typhimurium; experiment: growth AUC normalised to DMSO control (fraction of control); higher = less growth inhibition, active = hit call of the paper
# Procedure, shortened: (§1)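 Pathogens were passaged twice under anaerobic conditions, then inoculated into pre-reduced mGAM plates at a starting OD578 of 0.01, with compound at 20 μM and 1% DMSO, and sealed with breathable membranes. For Haemophilus parainfluenzae, the medium was supplemented with hemin and NAD. OD578 was read every hour for 24 h in three biological replicates. Growth-curve AUC was calculated by the trapezoidal rule up to the exponential-to-stationary transition and normalised to DMSO controls on the same plate.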
# [2] = tested on: Shigella flexneri; experiment: as above
# Procedure, shortened: as §1
# [3] = tested on: Vibrio cholerae; experiment: as above
# Procedure, shortened: as §1
# [4] = tested on: Yersinia pseudotuberculosis; experiment: as above
# Procedure, shortened: as §1
# [5] = tested on: P. vulgatus RND KO; experiment: growth AUC normalised to DMSO control (median) (fraction of control); higher = less growth inhibition, active = hit call of the paper
# Procedure, shortened: (§2)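 Anaerobic growth was tracked hourly at OD578 for 24 h in 96-well plates of mGAM seeded at OD578 0.01 with each approved-drug library compound at 20 μM and 1% DMSO. Strains had first been passaged twice overnight without oxygen. Three biological replicates were run. The reported median is the area under the curve, calculated by the trapezoidal rule on curves truncated at entry into stationary phase and normalised to vehicle wells on the same plate.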
# [6] = tested on: P. vulgatus WT; experiment: as above
# Procedure, shortened: as §2
# [7] = tested on: S. enterica typhimurium WT; experiment: as above
# Procedure, shortened: as §2
# [8] = tested on: S. enterica typhimurium tolC KO; experiment: as above
# Procedure, shortened: as §2
# 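Wherever growth AUC normalised to DMSO control (median) is given: active when median AUC fell below 0.1.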
SMILES,growth AUC normalised to DMSO control [1],growth AUC normalised to DMSO control [2],growth AUC normalised to DMSO control [3],growth AUC normalised to DMSO control [4],growth AUC normalised to DMSO control [5],growth AUC normalised to DMSO control [6],growth AUC normalised to DMSO control [7],growth AUC normalised to DMSO control [8]
COc1ccc(C(=O)c2ccccc2)c(O)c1 [Oxybenzone],1.03,1.03,1,1,1.05,1.06,1,0.954
COC(=O)C1=C(C#N)NC(C)=C(C(=O)OC(C)C)C1c1cccc([N+](=O)[O-])c1 (configuration not stated) [Nilvadipine],1.01,1.03,1.02,1.02,1.15,1.12,1,0.922
COC(=O)[C@H]1[C@H]2C[C@@H]3c4[nH]c5cc(OC)ccc5c4CCN3C[C@H]2C[C@@H](OC(=O)c2cc(OC)c(OC)c(OC)c2)[C@@H]1OC [Reserpine],1.02,1.05,1.06,1.02,1.04,1.05,1.02,1
CO[C@H]1/C=C/O[C@@]2(C)Oc3c(C)c(O)c4c(O)c(c5c(nc6cc(C)ccn65)c4c3C2=O)NC(=O)/C(C)=C\C=C\[C@H](C)[C@H](O)[C@@H](C)[C@@H](O)[C@@H](C)[C@H](OC(C)=O)[C@@H]1C [Rifaximin],0.477 (active),0.56 (active),1.1,0.0303 (active),0.0137 (active),0.00787 (active),0.217,0.0409 (active)
CC(C)NCC(O)COc1ccc(CCOCC2CC2)cc1 (configuration not stated) [Betaxolol hydrochloride],0.998,0.988,1,1,1.01,1.01,1.01,1
Nc1ccn([C@H]2CC[C@@H](CO)O2)c(=O)n1 [Zalcitabine],1.02,1.02,1.06,1.04,1.04,1.06,1,1.01
CN1C(=O)CC(c2ccccc2)C1=O (configuration not stated) [Phensuximide],1.01,1.04,1.03,1.02,1.02,1.04,1,0.993
CN(Cc1cc(Br)cc(Br)c1N)C1CCCCC1 [Bromhexine hydrochloride],0.998,1.01,0.714 (active),1.02,0.999,0.977,1,0.948
CC[C@H]1OC(=O)[C@H](C)[C@@H](O[C@H]2C[C@@](C)(OC)[C@@H](O)[C@H](C)O2)[C@H](C)[C@@H](O[C@@H]2O[C@H](C)C[C@H](N(C)C)[C@H]2O)[C@](C)(O)C[C@@H](C)[C@@H]2N[C@@H](COCCOC)O[C@H]([C@H]2C)[C@]1(C)O [Dirithromycin],0.879 (active),0.915,0.154 (active),1,0.0107 (active),0.0116 (active),0.862,0.00235 (active)
CC(=O)N(CC(O)CN(C(C)=O)c1c(I)c(C(=O)NCC(O)CO)c(I)c(C(=O)NCC(O)CO)c1I)c1c(I)c(C(=O)NCC(O)CO)c(I)c(C(=O)NCC(O)CO)c1I (configuration not stated) [Iodixanol],0.977,0.943,0.99,0.977,1,0.98,0.996,1
CNCCCN1c2ccccc2CCc2ccccc21 [Desipramine hydrochloride],0.974,0.946,0.957,0.986,0.947,0.976,0.964,0.925
Nc1ccc(S(=O)(=O)Nc2ccnn2-c2ccccc2)cc1 [Sulfaphenazole],1,1.01,0.856 (active),1.01,0.989,0.961,0.998,0.981
CC(C)(CO)[C@@H](O)C(=O)NCCCO [(D)-Panthenol],0.999,1.02,0.998,0.99,0.995,0.979,1,1
CCN(CC)CCNC(=O)c1cc(S(C)(=O)=O)ccc1OC [Tiapride hydrochloride],0.985,0.992,1,1.01,0.961,0.952,0.992,0.999
CC1(C)O[C@@H]2[C@@H](CO[C@@]3(COS(N)(=O)=O)OC(C)(C)O[C@@H]23)O1 [Topiramate],0.985,1.02,1.02,1.01,0.961,0.967,0.996,0.992
OCCN1CCN(CCCN2c3ccccc3Sc3ccc(C(F)(F)F)cc32)CC1 [Fluphenazine dihydrochloride],1.01,0.97,1.01,1.01,1,1,0.993,0.918
COc1cc(NC(C)CCCN)c2ncccc2c1 (configuration not stated) [Primaquine diphosphate],0.998,1.01,1.01,1.02,1.01,1.02,1.01,0.998
Cn1cnc2c1c(=O)[nH]c(=O)n2C [Theobromine],1.03,1.08,1.04,1.03,1.02,1.03,1.01,1.01
O=C(O)c1cn(C2CC2)c2cc(N3CCNCC3)c(F)cc2c1=O [Ciprofloxacin hydrochloride monohydrate],0.00833 (active),0.0218 (active),0.0273 (active),0.0762 (active),0.0296 (active),0.679,0.00642 (active),0.00798 (active)
CC(=O)CC(c1ccccc1)c1c(O)c2ccccc2oc1=O (configuration not stated) [Warfarin],0.999,0.996,0.945,0.999,1,1.03,0.999,0.988
CCCCN(CCCC)CCCOC(=O)c1ccc(N)cc1 [Butacaine],0.988,1.01,0.981,1,1.05,1.04,1.01,1
CCC(=O)[C@@]1(C)[C@H](C)C[C@H]2[C@@H]3CCC4=CC(=O)C=C[C@]4(C)[C@H]3[C@@H](O)C[C@@]21C [Rimexolone],1.01,1.01,1.01,0.997,1.03,1.07,1,0.999
O=C(Nc1ccccc1)OCC(CN1CCCCC1)OC(=O)Nc1ccccc1 (configuration not stated) [Diperodon hydrochloride],1.01,1.03,0.999,1.01,0.998,1.01,0.997,0.986
CN1CCOC(c2ccccc2)c2ccccc2C1 (configuration not stated) [Nefopam hydrochloride],0.987,0.993,0.983,1,0.992,0.982,1,0.988
C=CC[N@@+]12CC[C@@]34c5ccccc5N5/C=C6/[C@H]7C[C@H]8[C@@]9(CC[N@@+]8(CC=C)C/C7=C/CO)c7ccccc7N(/C=C(/[C@@H](C[C@@H]31)/C(=C\CO)C2)[C@H]54)[C@@H]69 [Alcuronium chloride],0.94,1,1.09,1.03,1.05,1.06,1.01,1
O=C(NCC(O)CO)c1c(I)c(C(=O)NCC(O)CO)c(I)c(N(CCO)C(=O)CO)c1I (configuration not stated) [Ioversol],1.01,1.03,1.07,1.03,1.03,1.03,1,1.01
COCC(=O)Nc1c(I)c(C(=O)NCC(O)CO)c(I)c(C(=O)N(C)CC(O)CO)c1I (configuration not stated) [Iopromide],1,1.03,1.06,1.02,1.05,1.05,1.02,1.01
CC(C)(C)NCC(O)COc1cccc2c1CC(O)C(O)C2 (configuration not stated) [Nadolol],0.99,0.999,1,1,1.02,1.01,1,1
Nc1nc2c(ncn2COC(CO)CO)c(=O)[nH]1 [Ganciclovir],0.988,0.996,1,0.99,0.978,0.971,0.992,0.993
